The source of these data is PubChem BioAssay.

Unmarked numbers belong to inactive results.

This test in a line: resazurin metabolic signal in A549 cells – cell-based, resazurin fluorescence, 24 h, PK04 Diversity Set, profiling panel (AID 1171). Note: test concentration not given here. The conditions noted are these: A549 viability, higher = more signal, called active from +8 up or from −8 down. For orientation: Resazurin is reduced to fluorescent resorufin, in cell work by metabolically active cells.
For `CC1CC/C=C\[C@H]2OC34C=CCN(C(C)C)C(=O)[C@H]3N(CCO)C(=O)[C@@H]4C2C(=O)O1` (stereo partly specified), the z-score is -0.969.

On to `C=C(/C(=C/C[C@H](OC(=O)c1ccncc1)c1ccc(CO)o1)c1cnc2ccccc2c1)C(C)C`, for which the z-score is 0.208.

With `Cc1ccc(F)cc1S(=O)(=O)N[C@@H]1CCN(Cc2ccc(Br)cc2)C1`, the z-score was 0.728.

For `CN1C2C=C(CCCO)C(C3C(=O)N(C(N)=O)C(=O)C32)C1C1CC1` (stereo unspecified), the z-score was -0.513.

`Cc1ccc(S[C@]2(C(=O)O)CC(=O)N(C3CCCCC3)[C@@H]2c2ccc(CO)cc2I)cc1`: the z-score was 0.808.

For the compound `COCCOC(=O)N1C(=O)[C@@]2(c3cc(C#CC4(O)CCCCCC4)ccc31)[C@H](C(=O)N1CCc3cc(OC)c(OC)cc3C1)[C@H]1C(=O)O[C@H](c3ccccc3)[C@H](c3ccccc3)N1[C@@H]2c1ccc(OCCO)cc1`, the z-score was -0.317.

Take `COC(=O)[C@@]1(Cc2ccc(OC)cc2)[C@H]2c3cc(C(=O)N4CCCC4)n(CCc4c[nH]c5ccc(O)cc45)c3C[C@H]2CN1C(=O)c1ccccc1`: the z-score was 0.521.

Take `CN(C)C(=O)[C@]1(CCC(=O)OC(C)(C)C)N=C(c2ccc(OCCCO)cc2)O[C@@H]1c1ccccc1CN=[N+]=[N-]`: the z-score is 0.669.

Turning to `CCOC(=O)C1=CC[C@@H](c2ccccc2)N(S(=O)(=O)c2ccc(C)cc2)[C@H]1c1ccccc1`, the z-score is 1.44.

Turning to `NC(=O)[C@H]1[C@@H]2C(=O)O[C@@H](c3ccccc3)[C@@H](c3ccccc3)N2[C@@H](c2ccc(OCCO)cc2)[C@]12C(=O)Nc1ccc(C#CCCO)cc12`, the z-score was -0.0196.

With `CCCCCCCCCC(O)C1C=CC2C(=O)N(c3ccccc3)C(=O)C2N1Nc1cc(OC)c(OC)c(OC)c1` (stereo unspecified), the z-score is -1.58.

Take `COc1cc(OC)c(C(O)C2C=CC3C(=O)N(Cc4ccccc4)C(=O)C3N2n2cnnc2)cc1Br` (stereo unspecified): the z-score was -0.963.

Consider `O=C1O[C@@H](c2ccccc2)[C@@H](c2ccccc2)N2[C@@H](c3ccc(OCCO)cc3)[C@]3(C(=O)Nc4ccc(C#CC5=CCCCC5)cc43)[C@@H](C(=O)NC[C@H](O)c3ccccc3)[C@H]12`, for which the z-score was -0.956.

As to `CC(C)[Si](C#CCCCC#N)(O[C@H](c1ccccc1)c1cn(Cc2ccccc2)nn1)C(C)C`, the z-score is -0.235.

Consider `CC1=C2[C@@H](CCc3ccccc3)OB(O)C[C@@H]2[C@@H]2C(=O)N(C)C(=O)[C@@H]2C1`, for which the z-score is 0.0857.

As to `COc1ccc([Si](C)(C)[C@H]2[C@H](CC(=O)N(CCO)Cc3ccccc3)O[C@@]3(C(=O)N(C)c4c(Br)cc(C)cc43)[C@@H]2C)cc1`, the z-score is -1.02.

As for `C=CC[C@@]1(C(=O)NCCCOC)N=C(c2ccc(OCCCO)cc2)O[C@@H]1c1ccccc1N=[N+]=[N-]`, the z-score was 0.2.

With `COC(=O)C(CC#Cc1ccc2c(c1)[C@]1(C(=O)N2)[C@H](c2ccc(O)cc2)N2[C@H](c3ccccc3)[C@H](c3ccccc3)OC(=O)[C@H]2[C@@H]1C(=O)NC[C@H](O)c1ccccc1)C(=O)OC`, the z-score is -0.407.

For the compound `COc1ccc([Si](C)(C)[C@H]2[C@H](CC(=O)N3Cc4ccccc4C[C@H]3CO)O[C@@]3(C(=O)N(Cc4ccc(N5CCOC5=O)cc4)c4ccccc43)[C@@H]2C)cc1`, the z-score was -0.0717.

As for `COC(=O)c1c(CC[C@@H](CO)NC(=O)N[C@@H](C)Cn2cc(-c3ccccn3)nn2)oc(C(C)=O)c1C(=O)OC`, the z-score was -1.38.

Regarding `COCC(=C=CC[C@H](O)c1ccc(OCCO)cc1)CCO`, the z-score was 1.01.

For the compound `N[C@@H](Cc1ccccc1)C(=O)NCc1cn(Cc2ccccc2)nn1`, the z-score was 0.825.

Turning to `CCOC(=O)C[C@H]1[C@H](OC(=O)Cc2ccc3c(c2)OCO3)[C@@H](NC(=O)c2ccc3ccccc3n2)c2cc(OCCCO)ccc2N1C(=O)c1ccccc1`, the z-score is 0.231.

Consider `CC(CO)N1C(=O)[C@]2(C)C3C(=O)OCCC/C=C\[C@H]3OC23C=CCN(c2ccc(Cl)cc2)C(=O)[C@@H]13` (stereo partly specified), for which the z-score was -0.0794.

Consider `CC(=O)NCCCC[C@@H]1NC(=O)[C@@H]2C[C@H](C(=O)NCCCCCN)[C@H](c3ccc(O)cc3)N2C1=O`, for which the z-score is -1.42.

With `COC(=O)[C@@]1(Cc2ccccc2)[C@H]2c3cc(C(=O)N(C)C)n(Cc4ccc(C)o4)c3C[C@H]2CN1C(=O)c1ccccc1`, the z-score is -1.42.

For the compound `CCCC[C@@H](O)C1=C(COc2ccccc2)C[C@H]2C(=O)N(Cc3ccccc3)C(=O)[C@H]2[C@H]1CO`, the z-score is -0.0959.

On to `COC(=O)C1(CC(C)C)C=C2C(=C(c3ccccc3)C(=O)C2C)CN1` (stereo unspecified), for which the z-score is -0.614.

`COc1ccc(CCNC(=O)[C@@]2(c3ccc([N+](=O)[O-])cc3)CC(=O)N(C3CCCCC3)[C@@H]2c2ccc(CO)cc2)cc1`: the z-score is 1.28.

`COCCCNC(=O)[C@@]1(Sc2ccc(C)cc2)CC(=O)N(C2Cc3ccccc3C2)[C@@H]1c1ccc(CO)cc1`: the z-score was 0.491.

Regarding `CS(=O)(=O)CCOC(=O)C1=CC(c2ccc(CO)cc2)=CC(C2CC2)N(Cc2sc3ccccc3c2Cl)C=C1C(=O)OCCS(C)(=O)=O` (stereo unspecified), the z-score is -1.05.

For `C=CCOC(=O)[C@@H]1[C@H]2C(=O)O[C@H](c3ccccc3)[C@H](c3ccccc3)N2[C@H](c2ccc(OCCOC(=O)[C@@H]3C[C@@H]4C(=O)N[C@@H](CCCC[N+](C)(C)C)C(=O)N4[C@@H]3c3ccc(O)cc3)cc2)[C@@]12C(=O)Nc1ccc(I)cc12`, the z-score was 0.0416.

As for `OCCCC1=CC(c2ccc(CN3CCCC3)cc2)N(Cc2cc3c(cc2Br)OCO3)CC1` (stereo unspecified), the z-score is 0.731.

Consider `CC(c1ccccc1)C(O)C1C=CC2C(=O)N(C)C(=O)C2N1Nc1ccccc1` (stereo unspecified), for which the z-score was -0.183.

Consider `CC(C)N1C(=O)C[C@@](C(=O)O)(c2ccc([N+](=O)[O-])cc2)[C@H]1c1ccc(CO)cc1`, for which the z-score is -0.602.

As to `CCCC#C[Si](O[C@H](CC)c1cn([C@H](C)c2ccccc2)nn1)(C(C)C)C(C)C`, the z-score is 0.61.
